Whole data set: some 68,000 sequences, median “fluorescence intensity (a.u.)” near 9,100, cut for the highest 2% near 16,000. The full list was thinned out, with the highest values kept by preference.
Target: OsWRKY34 (Oryza sativa, UniProt Q0JBA9 1-250)
Assay: protein-binding microarray (RPBM); PBS, 2% BSA, 51.3 ng/ul salmon testes DNA, 50 uM zinc acetate, 200 nM TF, 25 C, 1 h; high values mean tight binding
Settings: protein: recombinant; tags: N-terminal polyhistidine and DsRed monomer fusion (pET32a); label: CyDye5-dUTP incorporated in the synthesized complementary strand; 3' TTTTT single-stranded linker to array surface; dsDNA, one strand shown
Method in brief: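 The binding signal for each feature is its fluorescence intensity in arbitrary units. An Axon 4000B scanner was used to read a custom Agilent array that had been made double-stranded with Cy5-dUTP primer extension, blocked with 2% BSA, incubated at 25 °C for 1 h with 200 nM protein in PBS, 2% BSA, salmon testes DNA and 50 µM zinc acetate, and washed. The protein was an N-terminal polyhistidine–DsRed transcription factor fusion from E. coli BL21-CodonPlus, purified on Ni–NTA.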

Chain of OsWRKY34 (Q0JBA9 entry or part of it): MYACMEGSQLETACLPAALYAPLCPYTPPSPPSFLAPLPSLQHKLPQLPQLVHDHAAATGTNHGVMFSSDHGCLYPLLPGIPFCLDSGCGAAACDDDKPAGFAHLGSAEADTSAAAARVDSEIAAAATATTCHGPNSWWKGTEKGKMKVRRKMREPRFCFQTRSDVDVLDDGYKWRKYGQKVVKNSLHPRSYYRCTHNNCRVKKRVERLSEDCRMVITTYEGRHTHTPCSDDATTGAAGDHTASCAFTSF

Sequence	binding signal
CTTTGTTGTTTTCTTCTGTTAGTGTCTGTATTATTCATTACGGAGTCACCTAGTGCAG	9880 fluorescence intensity (a.u.)
CGGTCAAACATGTGCTAAAAAGTCAACGGTGTCAAATATTCGGAGTCACCTAGTGCAG	11400 fluorescence intensity (a.u.)
ATATATATGGATTAGGTTTGGATTGGGGATCATTTGTATGCGGAGTCACCTAGTGCAG	8360 fluorescence intensity (a.u.)
TCATGGGAGCAATTGCGCGATGTTTTTGTTCTTAACTTTCCGGAGTCACCTAGTGCAG	8050 fluorescence intensity (a.u.)
GCTCGGGCATCCTTTTTAAGGGCTCGGGGCGGCGGAATCACGGAGTCACCTAGTGCAG	8290 fluorescence intensity (a.u.)
ACATTGTTCTCTCTTTTACGGCCTTTTTTTTTTCTGAATTCGGAGTCACCTAGTGCAG	17900 fluorescence intensity (a.u.)
AGCTCATCACTTCTTCTTGCATGCATGCACTACCGTCGGCCGGAGTCACCTAGTGCAG	10400 fluorescence intensity (a.u.)
GGTGGTGGTGGTGGTGCCGGAGCTGGGGAGAAGAGGAGGACGGAGTCACCTAGTGCAG	9350 fluorescence intensity (a.u.)
TCTCTTTCTTTCCTTAACTCTCTTTCTCTACTCTCCACTCCGGAGTCACCTAGTGCAG	9580 fluorescence intensity (a.u.)
TCTCCTGGTTTTGTGTGTTAGCGCTGTCAGTGTGTGGGTGCGGAGTCACCTAGTGCAG	8120 fluorescence intensity (a.u.)
TATGTGCTAAAAAGTCAACGGTGTCAAACATTTCGAAACGCGGAGTCACCTAGTGCAG	14000 fluorescence intensity (a.u.)
CTGCCTGTCCCTTTCCTGCATCCATCCATCCATCTTGATCCGGAGTCACCTAGTGCAG	10600 fluorescence intensity (a.u.)
CTAGATTTTTTGGTGACATTTTTTAGTTGGTGTGCACGTGCGGAGTCACCTAGTGCAG	10200 fluorescence intensity (a.u.)
ACTGCCTTACCTGTTCATCTTCCAAACTGATTTGGTTTGTCGGAGTCACCTAGTGCAG	9370 fluorescence intensity (a.u.)
TGGAGAGCGTTGCTTTTTTTGGGCGGGTTTGGATTTTTATCGGAGTCACCTAGTGCAG	21600 fluorescence intensity (a.u.)
CTAATTAGTACTGCAATTTTGGGTCCTTGGGTTGTTAGAACGGAGTCACCTAGTGCAG	16900 fluorescence intensity (a.u.)
TGAAGAGGTGAGTGTTTTAGGGTTTTGGTTGGGGTTTTGACGGAGTCACCTAGTGCAG	14600 fluorescence intensity (a.u.)
GCGTGGTTGATTTTTAGTCTTGTCGACTTCGACTTTAAGCCGGAGTCACCTAGTGCAG	9120 fluorescence intensity (a.u.)
CTCGTTATATCTATTATAAATTTTTTAATATACATGTTATCGGAGTCACCTAGTGCAG	9040 fluorescence intensity (a.u.)
CTATATTCGAGGGAGTCCTTGTGGACTTTTTCCTTCTTTCCGGAGTCACCTAGTGCAG	9390 fluorescence intensity (a.u.)
TTAGTACTATTAATTTGGTGGGGTTGGGTGGGTGCTGTAACGGAGTCACCTAGTGCAG	16700 fluorescence intensity (a.u.)

Sequence	binding signal
CCCGTGTCTTGTGTGTTTCCATTCTCGCGAACCTTCCACACGGAGTCACCTAGTGCAG	9910 ± 264 fluorescence intensity (a.u.)
TGGGATGTATTTGAGTTGTGATGCATTTCTTTTAGGATTTCGGAGTCACCTAGTGCAG	8310 fluorescence intensity (a.u.)
CCGAAGATATCAACCAAACAGACCCGAACTTCTTCCCATTCGGAGTCACCTAGTGCAG	8360 fluorescence intensity (a.u.)
TTTCTTCGTCCTCTTGGTTTCCCTTTCAATTCATTCATTTCGGAGTCACCTAGTGCAG	8460 fluorescence intensity (a.u.)
TTTCTTAGCTATGTCCTAATTTATTACTGTGCATGTTTCTCGGAGTCACCTAGTGCAG	10900 fluorescence intensity (a.u.)
CTGCTCTTTCTTCTCTCTGCATTCCATTTCATTACTGCCTCGGAGTCACCTAGTGCAG	11000 fluorescence intensity (a.u.)
TTTTTCAATTTTTGGTTAAAATTTTTGGGGCTTTTCTTCGCGGAGTCACCTAGTGCAG	8990 fluorescence intensity (a.u.)
TAATTTTACTCGATACTCTATGTACCCCTGAAATTTCGCTCGGAGTCACCTAGTGCAG	9560 fluorescence intensity (a.u.)
CTGCGGCGAGAGGTGGGAGGCGGGGCGGTTGTACGTGTGCCGGAGTCACCTAGTGCAG	11000 fluorescence intensity (a.u.)
CCGCTCTGATTCGCAAACTATAACACCAAACAAACGGGCGCGGAGTCACCTAGTGCAG	20100 fluorescence intensity (a.u.)
GAAAGATTTTCACCGTTTGGGTAGGTTGGGGATGGGATGACGGAGTCACCTAGTGCAG	11400 fluorescence intensity (a.u.)
CTCCCTCCGTTTCTAAATATTTGATACCGTTGACTTTTTACGGAGTCACCTAGTGCAG	22300 fluorescence intensity (a.u.)
CACGTCGCCTCGTTTCTTGCCTCGCCGCTCGTCACTCGGCCGGAGTCACCTAGTGCAG	9810 fluorescence intensity (a.u.)
GATCATCTGTTCCACCCGCCACCCGCCACCCGCCACAATCCGGAGTCACCTAGTGCAG	13200 fluorescence intensity (a.u.)
CGGGTAGGGTGGGGTGGGGCGGGGTGGGGTTGGCGGCGACCGGAGTCACCTAGTGCAG	39500 fluorescence intensity (a.u.)
GGCTCGTGCACCTGCTCTCGTCTTTTCCACCGCTTTTTTTCGGAGTCACCTAGTGCAG	16800 fluorescence intensity (a.u.)
ATAGTTGTTTTGCCTACCCCACCCATGCCGAAGATGGACACGGAGTCACCTAGTGCAG	8790 fluorescence intensity (a.u.)
AGCGTCGCTGCCATCATCGCCGTCGCGTCGCTCGTCGCCGCGGAGTCACCTAGTGCAG	8220 fluorescence intensity (a.u.)
CCCCATTTTCTTTGTTTCTACTTCTCTTTCCCTTTCTTGTCGGAGTCACCTAGTGCAG	10700 fluorescence intensity (a.u.)
GCTGCTGGTGGTGGTAGTAGGACTTGGGGCTCGTGTTGTGCGGAGTCACCTAGTGCAG	9720 fluorescence intensity (a.u.)
GGGTTTGGGGATCGATTGATTTATAGGCTTTTTTGTTTTTCGGAGTCACCTAGTGCAG	8810 fluorescence intensity (a.u.)

Sequence	binding signal
ATGTTTTTATGCTGCATTCCCCATGTGTGTTTCCTTCTAACGGAGTCACCTAGTGCAG	19600 fluorescence intensity (a.u.)
TTATGCCAGCCATTTCACTTTTTCCCACGTTTTGTCATTTCGGAGTCACCTAGTGCAG	18900 fluorescence intensity (a.u.)
ACTTTATTACACACATAAACTTTCAACTTTACCGTCACATCGGAGTCACCTAGTGCAG	9420 fluorescence intensity (a.u.)
CCATCTCCTTCAGCCTTCGCTTCATCTGGTCGAGCTCCTGCGGAGTCACCTAGTGCAG	9080 fluorescence intensity (a.u.)
TTGTGGGAGGAGGGGATGGAATGATGATGACTCTGTTTTTCGGAGTCACCTAGTGCAG	8200 fluorescence intensity (a.u.)
CCCACCAGGCCACCAAACTCTCTCGGGCCGAAACGGTCAACGGAGTCACCTAGTGCAG	8380 fluorescence intensity (a.u.)
TCCTCTTCGCCGGCTGCCGCTCCTCTCCCCGCTCGTCTTTCGGAGTCACCTAGTGCAG	9440 fluorescence intensity (a.u.)
TGCTGACTTGGCGTTGACCTGTGAAATTCTCTCGCTTCACCGGAGTCACCTAGTGCAG	11500 fluorescence intensity (a.u.)
ATGTTGGGCCAGGCTCGAGCTCCTCCTCCTCCGCGTCGTCCGGAGTCACCTAGTGCAG	8140 fluorescence intensity (a.u.)
CCAATTCGCCATCCGTCTGTCGACCGCATCTTAATATCCGCGGAGTCACCTAGTGCAG	17400 fluorescence intensity (a.u.)
CTTCTCCTCTAGTCTGTGGTTGGCTGGCGATGGTGGCTTGCGGAGTCACCTAGTGCAG	8820 fluorescence intensity (a.u.)
TCTGGTTGATTGATCGATTTGGGGAATTGGGGATCTAGCTCGGAGTCACCTAGTGCAG	12000 fluorescence intensity (a.u.)
AATCCATTTCCCATTCGCCATTCCCCATCCTTATCTCTTACGGAGTCACCTAGTGCAG	8660 fluorescence intensity (a.u.)
CCCCAACCCGCCGCCAGCCACCGAGCTCGCCACCGTCTCCCGGAGTCACCTAGTGCAG	8970 fluorescence intensity (a.u.)
AGCCACCTTGTCGTTTTCCGCTCCTCACCTGCTCAACTTCCGGAGTCACCTAGTGCAG	9800 fluorescence intensity (a.u.)
TCCGCCGCCGTCTCCGCCGCCTCCAGCCATCGATCCCGGCCGGAGTCACCTAGTGCAG	8250 fluorescence intensity (a.u.)
TCGAAATGTTTGACACCGTTGACTTTTTAGCATATGTTTGCGGAGTCACCTAGTGCAG	33700 fluorescence intensity (a.u.)
TAGGCTGTATTCTTATCCACTCATGCAGTGCTCTGATAGGCGGAGTCACCTAGTGCAG	11000 fluorescence intensity (a.u.)
CCTGCCCGGTGTGCTGTGACTTGCCGTTATCGTCACCGTTCGGAGTCACCTAGTGCAG	10200 fluorescence intensity (a.u.)
GCGCTGTCAGTGTGTGGGTGGTAGTATATTTTTTTCTTTTCGGAGTCACCTAGTGCAG	12500 fluorescence intensity (a.u.)
TCTTCTGAGTTCTTGTGTTTTCATACGTGCCAATCAAATGCGGAGTCACCTAGTGCAG	8310 fluorescence intensity (a.u.)

Sequence	binding signal
CAGACACATACCTTTCATGCTTCAACTTTTGTATGTTTGTCGGAGTCACCTAGTGCAG	8170 fluorescence intensity (a.u.)
TATGATATGTGTGCCTCAGTTGTTGTGCTTGCTGATGTGTCGGAGTCACCTAGTGCAG	9730 fluorescence intensity (a.u.)
GAGGAGAGAGAGAGAGAGTGGTGGTGGTGGTGGTGAGATGCGGAGTCACCTAGTGCAG	8460 fluorescence intensity (a.u.)
AATCTAACATGGATTTGCGCACACACTTGTCGTAACGTACCGGAGTCACCTAGTGCAG	9480 fluorescence intensity (a.u.)
CCCATTCTAGATATTAACTACTAATCTGACTCTATTTTTTCGGAGTCACCTAGTGCAG	8880 fluorescence intensity (a.u.)
ATTTTTGACGCCGTTGACTTTTTTTAAATATGTTTGACCGCGGAGTCACCTAGTGCAG	46900 fluorescence intensity (a.u.)
CTCTGTTGGTTTCTTGCGGTTTTGATTATTTGTTTGTGGTCGGAGTCACCTAGTGCAG	11900 fluorescence intensity (a.u.)
TGAATTGGGAAATTTCGGTGTTTTTTTTCTTCTTTTTTTTCGGAGTCACCTAGTGCAG	8740 fluorescence intensity (a.u.)
CCACCGGCGGGCCCCACCATCTTGACTCCTCTCTGTGATCCGGAGTCACCTAGTGCAG	8610 fluorescence intensity (a.u.)
GCTTCGGCTCGGGGTGGGTTGGGTTGGGTTGGGTTCGATGCGGAGTCACCTAGTGCAG	32400 fluorescence intensity (a.u.)
ACTCTCTCCGTTTCGAAATGTTTGACGCTGTTGACTTTTTCGGAGTCACCTAGTGCAG	17500 fluorescence intensity (a.u.)
TTGGTCTCTCCTCGTCGCTGGGGTTCTTTGTTCTTGTAGTCGGAGTCACCTAGTGCAG	10000 fluorescence intensity (a.u.)
GCCGCCGCCCGCCGCCGCCGAGACCGACCCGACCACGATGCGGAGTCACCTAGTGCAG	8960 fluorescence intensity (a.u.)
CTCTCATGTATATACATTAATTATGTTTTTGTCCCCATTTCGGAGTCACCTAGTGCAG	9950 fluorescence intensity (a.u.)
TTGACTTTTTATTAACGTTTGACCATTTGTTTTATTTAAACGGAGTCACCTAGTGCAG	12000 fluorescence intensity (a.u.)
CCCACTATCATCCGTCATCCGTGCAACGCACGGGCATTATCGGAGTCACCTAGTGCAG	9340 fluorescence intensity (a.u.)
GTCTCGGTCTTTTCGATCTCGGTCTTTTCGGTTCGGTCTTCGGAGTCACCTAGTGCAG	9340 fluorescence intensity (a.u.)
ATTAATTTCGCTTGCTAACACGAGTTTAATCTGCCAATTTCGGAGTCACCTAGTGCAG	10000 fluorescence intensity (a.u.)
TTCATCCCCTAACCCTTTCTTTGTTCATCTTGTTCTTCCTCGGAGTCACCTAGTGCAG	9970 fluorescence intensity (a.u.)
CTGCTATGAATTATCGGTTGCTTCCGGTGTTGGGCATTGACGGAGTCACCTAGTGCAG	12400 fluorescence intensity (a.u.)
GGTTATGGTTCAATTCTAATGTTCCTTTGGTGTCACATTTCGGAGTCACCTAGTGCAG	8200 fluorescence intensity (a.u.)
